# According to the supplement of paper PMC4022240:
# ± gives the standard deviation.
# T1: HaloTag-ATRX ADD domain (163-292)
# T1 chain: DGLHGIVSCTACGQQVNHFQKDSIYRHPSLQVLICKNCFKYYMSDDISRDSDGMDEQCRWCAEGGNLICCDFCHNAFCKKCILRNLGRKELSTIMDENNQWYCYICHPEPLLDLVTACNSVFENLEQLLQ
# How the values were obtained:
# Experiment in all cases: peptide microarray binding signal (635 nm), min-max normalized on array (fraction of array maximum); higher = stronger binding
# Settings in all cases: peptide region: H3 20-32
# [1] = biological target: T1, HaloTag-ATRX ADD domain (163-292)
# Outline: (§1)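 Triplicate spots of histone 13-mer peptide–cellulose conjugates with a Cy3 tracer were printed on nitrocellulose and probed for 1 h at 4°C with biotin-labelled HaloTag reader fusions (10 nM to 1 μM) plus streptavidin-Alexa Fluor 647 or rabbit histone antibodies (1:10,000 to 1:2,000) plus anti-rabbit Alexa 647. An Axon GenePix 4000B read the 635 nm channel. Binding signal is the spot-triplicate mean intensity after min-max scaling within each library.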
# [2] = biological target: HaloTag-ING2 PHD (mouse Ing2 200-280)
# Outline: as §1
# [3] = biological target: anti-H3K4me3 antibody ab8580
# Outline: as §1
# [4] = biological target: anti-H3K9me3 antibody ab8898
# Outline: as §1
# [5] = peptide modifications: H3R26cit H3K27me2, binder concentration: 1:2,000 dilution
# [6] = peptide modifications: H3R26cit H3K27me2, binder concentration: 1:10,000 dilution
# [7] = peptide modifications: H3R26me2a H3K27ac, binder concentration: 1:2,000 dilution
# [8] = peptide modifications: H3R26me2a H3K27ac, binder concentration: 1:10,000 dilution
# [9] = peptide modifications: H3K27me1 H3S28ph, binder concentration: 1:2,000 dilution
# [10] = peptide modifications: H3K27me1 H3S28ph, binder concentration: 1:10,000 dilution
# [11] = peptide modifications: H3K27me3, binder concentration: 1:2,000 dilution
# [12] = peptide modifications: H3K27me3, binder concentration: 1:10,000 dilution
# [13] = peptide modifications: H3K27me1, binder concentration: 1:2,000 dilution
# [14] = peptide modifications: H3K27me1, binder concentration: 1:10,000 dilution
binder,measurement,setting,value
LATKAARKSAPAT [H3 20-32 L A T K A A Rcit Kme2 S A P A T],peptide microarray binding signal,"[1]; peptide modifications: H3R26cit H3K27me2, binder concentration: 50 nM",0.00414 ± 5.8e-05
same,peptide microarray binding signal,"[1]; peptide modifications: H3R26cit H3K27me2, binder concentration: 500 nM",0.00333 ± 0.00011
same,peptide microarray binding signal,"[2]; peptide modifications: H3R26cit H3K27me2, binder concentration: 10 nM",0.00692 ± 0.00014
same,peptide microarray binding signal,"[2]; peptide modifications: H3R26cit H3K27me2, binder concentration: 100 nM",0.00843 ± 0.00034
same,peptide microarray binding signal,[3]; [5],0.00262 ± 0.00016
same,peptide microarray binding signal,[3]; [6],0.00314 ± 4.6e-05
same,peptide microarray binding signal,[4]; [5],0.00196 ± 6.8e-05
same,peptide microarray binding signal,[4]; [6],0.00167 ± 4.8e-05
LATKAARKSAPAT [H3 20-32 L A T K A A Rme2a Kac S A P A T],peptide microarray binding signal,"[1]; peptide modifications: H3R26me2a H3K27ac, binder concentration: 50 nM",0.00467 ± 0.00027
same,peptide microarray binding signal,"[1]; peptide modifications: H3R26me2a H3K27ac, binder concentration: 500 nM",0.0126 ± 0.0011
same,peptide microarray binding signal,"[2]; peptide modifications: H3R26me2a H3K27ac, binder concentration: 10 nM",0.0197 ± 0.0013
same,peptide microarray binding signal,"[2]; peptide modifications: H3R26me2a H3K27ac, binder concentration: 100 nM",0.0246 ± 0.0016
same,peptide microarray binding signal,[3]; [7],0.00936 ± 0.0018
same,peptide microarray binding signal,[3]; [8],0.0107 ± 0.00049
same,peptide microarray binding signal,[4]; [7],0.00763 ± 0.0006
same,peptide microarray binding signal,[4]; [8],0.00565 ± 0.00056
LATKAARKSAPAT [H3 20-32 L A T K A A R Kme Sph A P A T],peptide microarray binding signal,"[1]; peptide modifications: H3K27me1 H3S28ph, binder concentration: 50 nM",0.00502 ± 0.00011
same,peptide microarray binding signal,"[1]; peptide modifications: H3K27me1 H3S28ph, binder concentration: 500 nM",0.00762 ± 0.00035
same,peptide microarray binding signal,"[2]; peptide modifications: H3K27me1 H3S28ph, binder concentration: 10 nM",0.0135 ± 0.00073
same,peptide microarray binding signal,"[2]; peptide modifications: H3K27me1 H3S28ph, binder concentration: 100 nM",0.0189 ± 0.00035
same,peptide microarray binding signal,[3]; [9],0.00485 ± 0.0004
same,peptide microarray binding signal,[3]; [10],0.00519 ± 0.00023
same,peptide microarray binding signal,[4]; [9],0.00263 ± 0.00013
same,peptide microarray binding signal,[4]; [10],0.00277 ± 0.00013
LATKAARKSAPAT [H3 20-32 L A T K A A R Kme3 S A P A T],peptide microarray binding signal,"[1]; peptide modifications: H3K27me3, binder concentration: 50 nM",0.00602 ± 0.00022
same,peptide microarray binding signal,"[1]; peptide modifications: H3K27me3, binder concentration: 500 nM",0.008 ± 0.00041
same,peptide microarray binding signal,"[2]; peptide modifications: H3K27me3, binder concentration: 10 nM",0.0119 ± 0.00027
same,peptide microarray binding signal,"[2]; peptide modifications: H3K27me3, binder concentration: 100 nM",0.0118 ± 0.00043
same,peptide microarray binding signal,[3]; [11],0.0112 ± 0.0008
same,peptide microarray binding signal,[3]; [12],0.00907 ± 0.0011
same,peptide microarray binding signal,[4]; [11],0.0533 ± 0.0049
same,peptide microarray binding signal,[4]; [12],0.0225 ± 0.0027
LATKAARKSAPAT [H3 20-32 L A T K A A R Kme S A P A T],peptide microarray binding signal,"[1]; peptide modifications: H3K27me1, binder concentration: 50 nM",0.00455 ± 9.6e-05
same,peptide microarray binding signal,"[1]; peptide modifications: H3K27me1, binder concentration: 500 nM",0.00714 ± 0.00042
same,peptide microarray binding signal,"[2]; peptide modifications: H3K27me1, binder concentration: 10 nM",0.00961 ± 0.00022
same,peptide microarray binding signal,"[2]; peptide modifications: H3K27me1, binder concentration: 100 nM",0.0148 ± 0.00019
same,peptide microarray binding signal,[3]; [13],0.00402 ± 0.00028
same,peptide microarray binding signal,[3]; [14],0.00405 ± 0.00025
same,peptide microarray binding signal,[4]; [13],0.00231 ± 0.00014
same,peptide microarray binding signal,[4]; [14],0.00208 ± 3.9e-05
